# Data from ChEMBL document CHEMBL2218924, “A broad activity screen in support of a chemogenomic map for kinase signalling research and drug discovery” (Biochem J, 2013).
# Biological target: T1, Serine/threonine-protein kinase BRSK1 (Homo sapiens) (UniProt Q8TDC3)
# T1 sequence (whole entry): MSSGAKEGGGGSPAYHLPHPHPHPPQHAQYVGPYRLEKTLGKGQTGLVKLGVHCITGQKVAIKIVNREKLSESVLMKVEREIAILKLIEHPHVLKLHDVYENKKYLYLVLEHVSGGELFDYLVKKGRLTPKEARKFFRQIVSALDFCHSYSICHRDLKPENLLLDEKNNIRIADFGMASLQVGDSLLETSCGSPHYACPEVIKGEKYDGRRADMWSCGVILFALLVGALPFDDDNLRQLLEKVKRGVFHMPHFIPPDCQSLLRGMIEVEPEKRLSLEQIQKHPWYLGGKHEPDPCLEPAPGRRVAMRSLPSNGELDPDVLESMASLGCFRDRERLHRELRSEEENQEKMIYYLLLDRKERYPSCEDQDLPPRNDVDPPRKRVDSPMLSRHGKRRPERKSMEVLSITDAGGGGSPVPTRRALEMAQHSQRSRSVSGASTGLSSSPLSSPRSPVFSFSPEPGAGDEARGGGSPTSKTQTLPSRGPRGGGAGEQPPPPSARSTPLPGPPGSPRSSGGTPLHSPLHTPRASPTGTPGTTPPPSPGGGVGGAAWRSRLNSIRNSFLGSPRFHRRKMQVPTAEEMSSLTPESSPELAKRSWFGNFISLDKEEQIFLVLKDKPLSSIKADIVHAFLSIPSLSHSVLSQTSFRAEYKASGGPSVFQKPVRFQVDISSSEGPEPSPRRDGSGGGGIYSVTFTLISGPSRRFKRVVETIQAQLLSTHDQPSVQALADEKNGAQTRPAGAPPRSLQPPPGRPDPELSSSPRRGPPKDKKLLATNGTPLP
# Settings: at 1 µM
row,Structure (SMILES),residual activity
1,COc1cc2ncnc(Nc3ccc(NC(=O)c4ccccc4)cc3)c2cc1OC,67%
2,O=C1NC(=O)/C(=C\c2ccc3nccnc3c2)S1,59%
3,O=C(Nc1cccc(Nc2nccc(Nc3cccc(C(F)(F)F)c3)n2)c1)C1CC1,26%
4,CCN(CC)CCCCN1c2ccccc2Oc2ccc(Cl)cc21,88%
5,Cc1cncc2cccc(S(=O)(=O)N3CCCN(C(=O)CN)C[C@H]3C)c12,57%
6,N#C/C(=C(\N)Sc1ccc(N)cc1)c1ccccc1C(F)(F)F,85%
7,O=C1Nc2cc(Br)ccc2/C1=C1/Nc2ccccc2/C1=N\O,33%
8,CC#CC(=O)Nc1cc2c(Nc3ccc(F)c(Cl)c3)ncnc2cn1,87%
9,O=C(Nc1cccc(Nc2cc(Nc3cccc(C(F)(F)F)c3)ncn2)c1)C1CC1,67%
10,COc1ccc(OC)c2c(=S)c3ccccc3[nH]c12,78%
11,O=c1c2ccccc2[nH]c(=S)n1CCN1CCC(=C(c2ccc(F)cc2)c2ccc(F)cc2)CC1,63%
12,CN(C)CCCn1cc(C2=C(c3c[nH]c4ccccc34)C(=O)NC2=O)c2ccccc21,42%
13,COc1cc2ncnc(Nc3ccc(O)c(Br)c3)c2cc1OC,17%
14,COc1cc2ncc(-c3ccccc3)nc2cc1OC,96%
15,COc1ccc(C(=O)Nc2sc3c(c2C(N)=O)CCCC3)cc1OC,93%
16,CO[C@H]1C[C@@H]2CC[C@@H](C)[C@@](O)(O2)C(=O)C(=O)N2CCCC[C@H]2C(=O)O[C@H]([C@H](C)C[C@@H]2CC[C@@H](O)[C@H](OC)C2)CC(=O)[C@H](C)/C=C(\C)[C@@H](O)[C@@H](OC)C(=O)[C@H](C)C[C@H](C)/C=C/C=C/C=C/1C,70%
